# Shown are actives, neighbours in structure and some others; about 3.5% of the full set was active somewhere.
# TEAD-YAP inh = TEAD-YAP interaction inhibition | HEK-TIYL cells, TEAD-Gal4/YAP UAS-luciferase luminescence | inhibition, % at 9.12 µM | 640,000 tested, 1.4% active | AID 1259422; in the data active = inhibition above about 32%;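 also: 0% = median of test compound wells and 100% = reference inhibitor wells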
# FBW7 activator = human FBW7 E3 ligase activation, primary screen; Q969H0; AID 1259310; normalized activity (activation), % at 26.1 µM; 650,000 tested, 0.13% active; AlphaScreen FBW7–phospho-cyclin E peptide binding, activator screen; in the data active = normalized activity above about 1.9%;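 also: purified mutant Fbw7 with reduced substrate affinity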
# MITF primary = blocks human microphthalmia-associated transcription factor | AlphaScreen MITF homodimerization, bead proximity signal | inhibition, % at 2.6 µM | 650,000 tested, 0.91% active | AID 1259374; in the data active = inhibition above about 50%;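 also: 0% = vehicle wells with protein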
# Target sequence (O75030 whole entry, looked up): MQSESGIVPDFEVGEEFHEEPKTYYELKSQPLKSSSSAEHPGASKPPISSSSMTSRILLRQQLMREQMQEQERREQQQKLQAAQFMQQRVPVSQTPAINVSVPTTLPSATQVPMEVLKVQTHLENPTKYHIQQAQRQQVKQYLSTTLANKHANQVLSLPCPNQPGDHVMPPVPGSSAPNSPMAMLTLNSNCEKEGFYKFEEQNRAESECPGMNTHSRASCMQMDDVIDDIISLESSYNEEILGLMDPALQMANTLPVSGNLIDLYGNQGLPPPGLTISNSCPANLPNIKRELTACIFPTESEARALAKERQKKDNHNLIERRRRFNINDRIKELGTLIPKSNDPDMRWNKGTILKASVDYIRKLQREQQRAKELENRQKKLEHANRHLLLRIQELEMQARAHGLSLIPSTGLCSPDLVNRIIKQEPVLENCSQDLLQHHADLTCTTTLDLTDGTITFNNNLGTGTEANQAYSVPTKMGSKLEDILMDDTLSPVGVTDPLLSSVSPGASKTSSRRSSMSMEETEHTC
# GPR151 ag = activators of human GPR151 | AID 1508602 | 650,000 tested, 1% active | Q8TDV0 | activation, % at 11.2 µM | PathHunter beta-arrestin GPR151 cells, luminescence; in the data active = activation above about 4.9%;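 also: 0% = median of compound wells and 100% = cells with positive control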
# MITF inh conf = confirmation of human MITF inhibitors; AlphaScreen MITF homodimerization, biotin/His-MITF beads; 4,700 tested, 16% active; shares compounds with MITF primary; inhibition, % at 2.6 µM;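 active = inhibition above a cutoff derived from the DMSO control wells, cut at about 28% in these data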;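 also: 0% = MITF dimer wells with DMSO only; inhibitors lower the bead chemiluminescence by keeping MITF from dimerizing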
# AS interf DR = AlphaScreen optical interference, dose response counter-screen; AlphaScreen optical interference counterscreen, cell-free; 480 tested, 6% active; IC50, µM; shares compounds with MITF primary; call rule not given here
# AlphaScreen intf2 = AlphaScreen optical interference, counter-screen; shares compounds with MITF primary; LysRS AlphaScreen counterscreen, signal interference, triplicate; inhibition, % at 2.6 µM; 4,700 tested, 7.6% active;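 active = inhibition above a cutoff derived from the DMSO control wells, cut at about 30% in these data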
# Numbers without * were called inactive; x = no result shown; ! = a repeat was not active.
SMILES,TEAD-YAP inh,FBW7 activator,MITF primary,GPR151 ag,MITF inh conf,AlphaScreen intf2,others
CCC(/C=N/NC(=O)c1ccc(C)cc1C)CC,-15.9,-0.3,-7.6,-0.4,x,x,
COc1ccc(C(=O)O/N=C(\N)c2ccc(OC)c(OC)c2)c(OC)c1,-23.9,0.0,1.2,0.2,x,x,
CC(C)(C)c1ccc(C(=O)Nc2ncc(S(=O)(=O)c3ccc([N+](=O)[O-])cc3)s2)cc1,0.7,0.1,8.1,-1.6,x,x,
CC(C)NC(=O)c1nn2c(c1Br)NC(c1cccs1)CC2C(F)(F)F (stereo not drawn),-0.2,0.1,-1.6,-0.3,x,x,
O=c1[nH]c(N2CCCC2)nc2c1CCN(Cc1cccc3nccnc13)C2,3.7,0.1,11.9,-0.6,x,x,
COCCCN1C(=O)/C(=C/c2ccccc2)SC1=S,-7.1,-0.3,14.9,-0.6,x,x,
Cc1cc(F)ccc1NS(=O)(=O)c1ccccc1C#N,-3.1,0.2,5.2,-1.9,x,x,
COc1ccccc1COCC(O)CNCCCN1CCOCC1 (stereo not drawn),9.1,0.0,62.4*,0.7,1.8,-1.4,
CCOC(=O)C1=C(C)OC(N)=C(C#N)C1c1cc(Br)c(OC)cc1OC (stereo not drawn),10.1,0.0,-6.8,-0.2,x,x,
O=C(c1cccnc1)N1CCN(Cc2cccc(Cl)c2)CC1,-3.0,0.0,64.9*,2.1,-5.9,9.3,
C[C@H](O)[C@H]1NC(=O)[C@@H]2C[C@H](NC(=O)Nc3ccccc3)CN2C1=O,-9.1,-0.1,-4.2,2.6,x,x,
Cc1ncn(-c2ccc(N(C)c3ncc4cccc(-c5ccn[nH]5)c4n3)cc2)n1,14.8,0.7,57.7*,0.0,57.4*,10.0,AS interf DR=>6.48
CN1CCN(C2CCN(C(=O)c3ccc(F)cc3)CC2)CC1,-5.0,0.1,57.5*,0.1,0.5,0.3,
O=C1NC(=S)N/C1=C/c1ccccc1Sc1ccc(Cl)cc1,1.3,0.1,-5.5,-0.2,x,x,
O=C(c1ccccc1F)N1CCN(C2CCCCC2)CC1,-0.3,0.1,35.6,2.8,x,x,
O=C(CNCCN1CCCCC1)Nc1ccc(N2CCCCC2)cc1,-7.6,0.0,94.2*,0.2,16.9,20.5,
CCCC(=O)Nc1c2c(nn1C(C)(C)C)CS(=O)(=O)C2,-1.7,-0.1,-0.9,-1.0,x,x,
CCOC(=O)c1cnc2ccccc2c1Nc1cccc(OC)c1,-11.7,0.0,73.4*,2.7,-3.3,-4.2,
COc1ccccc1NC(=O)C(=O)NC1CCC(C)CC1 (stereo not drawn),-14.6,1.1,9.7,-0.1,x,x,
COc1cccc(CN2CCN(Cc3ccco3)[C@@H](C)C2)c1,2.3,-0.1,2.8,-1.2,x,x,
O=C(CN1C(=O)CC(c2ccccc2)S(=O)(=O)c2ccccc21)Nc1ccccc1 (stereo not drawn),-2.7,0.3,6.1,-0.5,x,x,
C=C1c2cccc(O)c2C(O)=C2C(=O)[C@]3(O)C(O)=C(C(N)=O)C(=O)[C@@H](N(C)C)[C@@H]3[C@@H](O)[C@H]12,-7.3,-0.5,54.0*,0.0,40.8*!,6.2,AS interf DR=>6.48
Cc1ccc2c(c1)N(C(=O)CCC(=O)NC(C)CCc1ccccc1)CCO2 (stereo not drawn),-3.3,0.0,-1.2,3.7,x,x,
CCc1cccc(OCC(O)CNCc2cccnc2)c1 (stereo not drawn),2.6,-0.1,76.2*,1.2,-13.8,17.8,
CCOC(=O)c1ccc(NC(=O)CSc2ccc(F)cc2)cc1,-2.8,0.1,53.9*,-0.5,4.1,12.4,
SMILES,TEAD-YAP inh,FBW7 activator,MITF primary,GPR151 ag,MITF inh conf,AlphaScreen intf2,others
Oc1c(CN2CCN(c3cccc(C(F)(F)F)c3)CC2)cc(COCc2ccccc2)c2cccnc12,11.3,-0.8,1.4,-0.7,x,x,
COCCCNCCOc1ccc(C(C)C)c(C)c1,-10.8,0.1,59.8*,0.4,-1.2,5.9,
Cc1ccc(-c2csc3nc(CN(C)C4CCN(C)CC4)[nH]c(=O)c23)cc1,-2.5,-0.2,59.5*,0.3,-0.1,-0.3,
C=CCNCCOCCOc1ccc(C(C)C)c(C)c1,4.5,0.0,51.9*,-1.4,0.3,0.6,
CCOC(=O)CCCCC(=O)c1c(C)n(C(=O)c2ccco2)c(=O)n1C(=O)c1ccco1,-1.2,-0.5,99.1*,-0.4,101.7*,80.3*,
CSc1ccc(CN2CCN(CCO)CC2)cc1,-9.9,-0.1,80.2*,-0.7,-1.8,0.4,
O=C(CSc1ccc2nnc(-c3cccc(F)c3)n2n1)NCc1ccc(F)cc1,-0.7,0.0,2.2,-0.1,x,x,
O=[N+]([O-])c1cccc(CN2CCN(c3ccccn3)CC2)c1,-2.4,0.7,50.7*,1.0,3.9,-2.2,
CSc1ccc(CN2CCN(C(=O)c3ccccc3F)CC2)cc1,30.7,-0.2,39.8,-0.2,x,x,
COCCNC(=O)CCCCn1c(=S)[nH]c2c([nH]c3ccc(OC)cc32)c1=O,4.0,0.6,51.5*,-0.7,-8.0,40.9*,
O=C(O)c1c2c(nc3ccc(S(=O)(=O)N4CCC(C(=O)O)CC4)cc13)CCC2,-8.1,0.1,67.5*,0.5,31.0*,0.8,AS interf DR=>6.48
CCCc1sc(Nc2ccc3ccccc3c2)nc1-c1ccc(Cl)c(Cl)c1,3.2,0.0,1.6,0.5,x,x,
COc1cccc(C(=O)N2CCC3(CC2)CC3C(=O)NCCCc2ccccc2)c1OC (stereo not drawn),-1.3,0.7,72.6*,0.2,-3.2,-3.5,
N#Cc1c(SCC(=O)O)nc2c(c1-c1ccco1)CCC2,-6.4,-0.6,60.2*,0.7,71.5*,20.0,AS interf DR=>6.91
CCCC(=O)Nc1ccc(Cl)c(C(F)(F)F)c1,14.4,0.5,10.0,2.2,x,x,
C1=CC2CC1CC2CN1CCN(Cc2ccccn2)CC1 (stereo not drawn),-3.5,-0.1,73.7*,-1.0,13.2,23.1,
CC1(C2CC2)NC(=O)N(CC(=O)Nc2ccccc2F)C1=O (stereo not drawn),-3.5,0.1,67.2*,1.4,10.5,6.7,
CCS(=O)(=O)N1CCN(Cc2ccc(Br)cc2)CC1,-2.6,0.0,45.0,-0.1,x,x,
CCc1ccc(CN2CCN(Cc3ccc(OC)c(OCc4ccccc4)c3)CC2)cc1,-1.0,-0.2,73.7*,-0.8,2.7,0.9,
c1ccc(-c2ccc(-c3ccccn3)nn2)nc1,43.8*,-0.1,86.0*,-9.5,98.7*,100.6*,
O=C(NCc1ccc2c(c1)OCO2)C1CCCN(c2c3c(nc4ncnn24)CCC3)C1 (stereo not drawn),3.3,0.0,16.2,-0.3,x,x,
Cc1cccc2nc(CN3CCN(c4ccc(F)cc4)CC3)cn12,0.8,-0.2,72.3*,-1.2,-14.1,1.7,
Cc1cc(=O)[nH]c2nnc(SCC(=O)N3CCCCC3)n12,3.1,0.0,5.2,-0.8,x,x,
CCCc1nnc(SCC(=O)Nc2cc(C)on2)n1CC,-3.4,-0.1,74.2*,1.2,3.9,12.0,
O=C(NCc1nnc(SCc2ccccc2Cl)o1)c1ccccc1,-6.2,0.1,-6.5,-0.7,x,x,
CC1Cc2ccccc2N1C(=O)CNCCCN(C)C (stereo not drawn),11.1,0.1,9.4,0.1,x,x,
CCN(CCN(C)C)Cc1ccc(NC(C)=O)cc1,8.9,0.0,46.5,-0.5,x,x,
CC(C)NC(=O)CCCc1nc(-c2ccccc2Cl)no1,4.7,0.0,67.8*,-0.6,10.0,13.8,
O=C(CN1CCN(c2ccccc2F)CC1)N1CCCc2ccccc21,7.1,-0.1,52.5*,2.1,9.4,21.8,
COc1ccc(CN2CCN(Cc3cccc([N+](=O)[O-])c3)CC2)cc1OCc1ccccc1,-1.4,-0.3,69.2*,0.2,5.5,-1.5,

# From PubChem
